Sampled rows, rich in hits. Any-hit rate of the full collection: about 4.1%.
ssDAF12 agonist – S. stercoralis DAF-12 activation, primary screen | HEK293 ssDAF-12/GRIP1 lit1-tk-luc reporter, luminescence; % of 3 µM dafachronic acid response | activation, % at 6.8 µM | 370,000 compounds, 1% hits | AID 652126;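 active = activation above the mean over all tested compounds plus 3 SD, cut at about 0.9% in these data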
DAX1 inh-1 – NR0B1 (DAX1) inhibition; inhibition, % at 6.75 µM; P51843; HEK293 Gal4-DAX1 luciferase reporter, luminescence; 340,000 compounds, 0.99% hits;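 active = inhibition above the mean over all tested compounds plus 3 SD, cut at about 4.2% in these data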;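 note: inhibition shows as a rise in luminescence from relieved DAX1 repression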
Target sequence (P51843 207-470 limits assumed): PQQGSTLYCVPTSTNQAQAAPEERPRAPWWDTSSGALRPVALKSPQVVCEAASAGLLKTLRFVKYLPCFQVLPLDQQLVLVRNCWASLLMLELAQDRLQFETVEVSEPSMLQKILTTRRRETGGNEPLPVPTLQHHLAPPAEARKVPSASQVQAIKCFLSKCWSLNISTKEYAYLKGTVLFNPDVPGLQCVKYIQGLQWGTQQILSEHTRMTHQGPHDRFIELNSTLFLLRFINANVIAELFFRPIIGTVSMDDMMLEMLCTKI
hgDAF12 agonist – agonists of H. glycines DAF-12 nuclear receptor; HEK293 GAL4-hgDAF12 UAS-luciferase reporter, agonist luminescence; normalized to butyrate control; activation, % at 6.8 µM; 370,000 compounds, 1.8% hits;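 active = activation above a cutoff set at the mean of all screened compounds plus 3 SD, cut at about 10% in these data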
hcDAF-12 act – H. contortus DAF-12 activation, primary screen; HEK293 hcDAF-12 lit1-tk-luc reporter, luminescence; 0% DMSO, 100% Δ7-dafachronic acid; activation, % at 6.8 µM; 370,000 compounds, 1.4% hits; AID 652067;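 active = activation above the mean of all tested compounds plus 3 SD, cut at about 5.5% in these data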
DAX1 inh-2 – DAX1 (NR0B1) inhibition, primary screen | HEK293T StAR-luciferase reporter, SF-1/DAX-1 repression relief | inhibition, % at 6.8 µM | 370,000 compounds, 1.1% hits | AID 652010;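 active = inhibition above the mean over all tested compounds plus 3 SD, cut at about 3.6% in these data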;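 note: higher inhibition means more luminescence from relief of DAX-1 repression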
A number is an active result; ! = not confirmed by another sample.

Screening C=CCNC(=O)c1cnn(-c2ccccc2)c1-c1ccccc1 returned ssDAF12 agonist inactive, DAX1 inh-1 inactive, hgDAF12 agonist inactive, hcDAF-12 act inactive and DAX1 inh-2 inactive.
For c1ccc(Nc2nnc(-c3cccc4ccccc34)o2)cc1 the results were ssDAF12 agonist 1.2, hgDAF12 agonist inactive, hcDAF-12 act 6.3 and DAX1 inh-2 inactive.
`COc1cccc(-c2nnc(-c3ccco3)o2)c1` gave ssDAF12 agonist inactive, DAX1 inh-1 inactive, hgDAF12 agonist 12, hcDAF-12 act inactive and DAX1 inh-2 inactive.
`O=C(N/N=C/C=C\c1ccccc1[N+](=O)[O-])c1ccccn1` gave ssDAF12 agonist inactive, DAX1 inh-1 inactive, hgDAF12 agonist 10.7, hcDAF-12 act inactive and DAX1 inh-2 inactive.
O=C(/C=C/c1ccccc1)c1ccc2c(c1)OCCCCO2 was read as ssDAF12 agonist inactive, DAX1 inh-1 inactive, hgDAF12 agonist 12.0, hcDAF-12 act inactive and DAX1 inh-2 inactive.
Screening O=c1c2cc(N3CCOCC3)ccc2[nH]c(=S)n1CC1CCCO1 (stereo not given) returned ssDAF12 agonist 0.9, DAX1 inh-1 inactive, hgDAF12 agonist inactive, hcDAF-12 act inactive and DAX1 inh-2 inactive.
For COC(=O)[C@]12C[C@H](CC(=O)NCCc3ccccc3OC)C(=O)N(CCC3=CCCCC3)C1=C[C@H](COCc1ccccc1)O[C@@H]2C the results were ssDAF12 agonist inactive, hgDAF12 agonist inactive, hcDAF-12 act inactive and DAX1 inh-2 inactive.
CCOC(=O)Nc1ccc2c(c1)N(C(=O)OCCN(C)C)c1ccccc1CC2 was read as ssDAF12 agonist inactive, DAX1 inh-1 5.1!, hgDAF12 agonist inactive, hcDAF-12 act inactive and DAX1 inh-2 inactive.
Cc1ccccc1Cn1cc(CN2[C@@H](CC(C)C)COc3cc(Br)ccc3S2(=O)=O)nn1 was read as ssDAF12 agonist inactive, hgDAF12 agonist inactive, hcDAF-12 act inactive and DAX1 inh-2 inactive.
Screening C/C=C/C(=O)N1CCC(C(=O)NCC2COc3ccccc3O2)CC1 (stereo not given) returned ssDAF12 agonist inactive, hgDAF12 agonist inactive, hcDAF-12 act inactive and DAX1 inh-2 inactive.
Screening O=C(Nc1cccc(Cc2ccccc2)c1)Nc1cccc2[nH]c([C@@H]3O[C@H](CO)[C@@H](O)[C@H](O)[C@H]3O)nc12 returned ssDAF12 agonist inactive, hgDAF12 agonist inactive, hcDAF-12 act inactive and DAX1 inh-2 inactive.
For CC1(C)Cc2c(sc3nc(C4CC4)n(N)c(=O)c23)CO1 the results were ssDAF12 agonist inactive, DAX1 inh-1 7.6, hgDAF12 agonist inactive, hcDAF-12 act inactive and DAX1 inh-2 inactive.
`Cc1cc(C)c(NC(=O)CSc2nnc(CN3CCOCC3)n2C)c(C)c1` gave ssDAF12 agonist inactive, DAX1 inh-1 inactive, hgDAF12 agonist inactive, hcDAF-12 act inactive and DAX1 inh-2 inactive.
`CCCc1nc2ccccc2c(=O)n1NC(=O)c1c(O)c2ccccc2n(C)c1=O` gave ssDAF12 agonist inactive, DAX1 inh-1 inactive, hgDAF12 agonist inactive, hcDAF-12 act inactive and DAX1 inh-2 inactive.
Screening Cn1cnnc1SCC(=O)NCc1ccccc1 returned ssDAF12 agonist inactive, DAX1 inh-1 inactive, hgDAF12 agonist 12, hcDAF-12 act inactive and DAX1 inh-2 inactive.
For Cc1nonc1C(=O)N/N=C/c1ccc(O)c(O)c1 the results were ssDAF12 agonist inactive, DAX1 inh-1 inactive, hgDAF12 agonist inactive, hcDAF-12 act inactive and DAX1 inh-2 inactive.
Screening OC[C@H]1O[C@H](OCc2ccccc2)[C@H](O[C@@H]2OC[C@@H](O)[C@H](O)[C@H]2O)[C@@H](O)[C@@H]1O returned ssDAF12 agonist inactive, DAX1 inh-1 6.3, hgDAF12 agonist inactive, hcDAF-12 act inactive and DAX1 inh-2 inactive.
O=C(COC(=O)CCc1ccc(S(=O)(=O)N2CCOCC2)cc1)Nc1ccccc1[N+](=O)[O-] was read as ssDAF12 agonist inactive, DAX1 inh-1 inactive, hgDAF12 agonist inactive, hcDAF-12 act 5.6 and DAX1 inh-2 inactive.
`COc1cccc(C2c3[nH]c4ccccc4c3C[C@H]3C(=O)N(c4ccccc4C(=O)NCCCN4CCOCC4)C(=O)N23)c1` (stereo not given in full) gave ssDAF12 agonist inactive, DAX1 inh-1 inactive, hgDAF12 agonist inactive, hcDAF-12 act 5.7 and DAX1 inh-2 inactive.
FC(F)(F)c1ccccc1CN1CCCc2nc(-c3ccccc3)ccc21 was read as ssDAF12 agonist inactive, hgDAF12 agonist inactive, hcDAF-12 act inactive and DAX1 inh-2 inactive.
For CCC[C@H]1[C@@H](NC(=O)c2ccc(Cl)cc2)CC[C@@]23CCCN2C(=O)CCC[C@@H]13 the results were ssDAF12 agonist inactive, hgDAF12 agonist inactive and hcDAF-12 act inactive.
`Cc1ccccc1NC(=O)c1cnn(-c2ccccc2)c1C` gave ssDAF12 agonist inactive, DAX1 inh-1 inactive, hgDAF12 agonist 12.2, hcDAF-12 act inactive and DAX1 inh-2 inactive.
Screening Cc1cc(Cl)ccc1OCC(=O)NNC(=O)c1cccs1 returned ssDAF12 agonist inactive, DAX1 inh-1 inactive, hgDAF12 agonist inactive, hcDAF-12 act inactive and DAX1 inh-2 inactive.
For CCc1ccccc1Nc1ccc(C(=O)O)cc1N the results were ssDAF12 agonist inactive, DAX1 inh-1 6.6, hgDAF12 agonist inactive, hcDAF-12 act inactive and DAX1 inh-2 inactive.
Screening CCCNC(=O)N1CC[C@H]2[C@@H]1c1cc(-c3ccc(F)cc3)ccc1N(C)[C@H]2CO returned ssDAF12 agonist inactive, hgDAF12 agonist inactive, hcDAF-12 act inactive and DAX1 inh-2 inactive.
CC(=O)Nc1nc2ncccn2c1-c1ccc(F)c(F)c1 was read as ssDAF12 agonist inactive, hgDAF12 agonist inactive, hcDAF-12 act inactive and DAX1 inh-2 inactive.
`O=C(Nc1ccccc1C(=O)O)c1ccc2ccccc2n1` gave ssDAF12 agonist inactive, DAX1 inh-1 inactive, hgDAF12 agonist inactive, hcDAF-12 act inactive and DAX1 inh-2 inactive.
For Cc1ccc2c(c1)c1c(n2CC(O)CNC(C)(C)C)CCCC1 (stereo not given) the results were ssDAF12 agonist inactive, DAX1 inh-1 inactive, hgDAF12 agonist inactive, hcDAF-12 act inactive and DAX1 inh-2 inactive.
Screening COC(=O)[C@]12CCCCC=C1N(Cc1ccc3c(c1)OCO3)C(=O)[C@H](CC(=O)NCC1CCCCC1)C2 returned ssDAF12 agonist inactive, hgDAF12 agonist inactive, hcDAF-12 act inactive and DAX1 inh-2 4.1.
Screening Cc1ccccc1CN1CCCCC(NC(=O)Nc2ccccc2-c2ccccc2)C1=O (stereo not given) returned ssDAF12 agonist inactive, hgDAF12 agonist inactive, hcDAF-12 act inactive and DAX1 inh-2 inactive.
CCOc1cccc(C(=O)Nc2ccc3c(c2)OCCO3)c1 was read as ssDAF12 agonist 0.9, DAX1 inh-1 inactive, hgDAF12 agonist inactive, hcDAF-12 act inactive and DAX1 inh-2 inactive.
For COP(=O)(OC)C(Cc1ccccc1)NC(=O)CNC(=O)OCc1ccccc1 (stereo not given) the results were ssDAF12 agonist inactive, hgDAF12 agonist inactive, hcDAF-12 act inactive and DAX1 inh-2 inactive.
O=C(N/N=C/c1ccccn1)c1ccncc1 was read as ssDAF12 agonist inactive, DAX1 inh-1 inactive, hgDAF12 agonist inactive, hcDAF-12 act inactive and DAX1 inh-2 inactive.
For O=c1[nH]c(-c2ccco2)nc2sc3c(c12)CCCC3 the results were ssDAF12 agonist inactive, DAX1 inh-1 inactive, hgDAF12 agonist 12.6, hcDAF-12 act inactive and DAX1 inh-2 inactive.
Cc1oc2c(c1C(=O)NC(Cc1c[nH]c3ccccc13)C(=O)O)CCCC2 (stereo not given) was read as ssDAF12 agonist inactive, DAX1 inh-1 inactive, hgDAF12 agonist inactive, hcDAF-12 act inactive and DAX1 inh-2 inactive.
